# PubChem BioAssay (NCATS)
# “And” between values parts separate entries of the source, which are not always exact repeats. Equal values may be shown once. Results filed as inconclusive are left out. The source holds several records for some structures; these can differ, active in one and inactive in another. The source made the active and inactive calls. Unless noted, the call rests on the fitted dose curve; in most records, active means well fitted curve in the direction sought with a large enough effect; inconclusive means small, poorly fitted or top-dose-only effect, or another doubt; inactive means no such curve, though single readings can be large; an effect the other way counts as inactive or inconclusive.
# How the values were obtained:
# [1] = molecular target: Hexokinase-4 (Homo sapiens) + Glucokinase regulatory protein (Homo sapiens) (UniProt P35557+Q14397); experiment: qHTS assay for inhibitors of recombinant human GCK-GKRP interaction: HTRF assay (AID 743207);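 further: 0% = DMSO with GCK present and -100% = DMSO wells lacking GCK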
# Hexokinase-4 (Homo sapiens) + Glucokinase regulatory protein (Homo sapiens), sequence (P35557 whole entry, looked up): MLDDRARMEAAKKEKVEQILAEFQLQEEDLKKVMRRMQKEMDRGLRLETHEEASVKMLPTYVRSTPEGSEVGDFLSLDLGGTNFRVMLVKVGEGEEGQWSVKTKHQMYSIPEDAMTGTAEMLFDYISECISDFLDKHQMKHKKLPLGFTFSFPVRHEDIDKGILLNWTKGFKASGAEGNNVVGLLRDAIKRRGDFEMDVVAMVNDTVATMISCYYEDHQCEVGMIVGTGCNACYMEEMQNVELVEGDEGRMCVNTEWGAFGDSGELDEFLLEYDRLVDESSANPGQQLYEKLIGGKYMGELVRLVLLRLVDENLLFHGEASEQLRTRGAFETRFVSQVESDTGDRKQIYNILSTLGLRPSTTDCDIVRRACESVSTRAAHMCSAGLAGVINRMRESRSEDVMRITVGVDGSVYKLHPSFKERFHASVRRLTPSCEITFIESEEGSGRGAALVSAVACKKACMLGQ
# Hexokinase-4 (Homo sapiens) + Glucokinase regulatory protein (Homo sapiens), sequence (Q14397 whole entry, looked up): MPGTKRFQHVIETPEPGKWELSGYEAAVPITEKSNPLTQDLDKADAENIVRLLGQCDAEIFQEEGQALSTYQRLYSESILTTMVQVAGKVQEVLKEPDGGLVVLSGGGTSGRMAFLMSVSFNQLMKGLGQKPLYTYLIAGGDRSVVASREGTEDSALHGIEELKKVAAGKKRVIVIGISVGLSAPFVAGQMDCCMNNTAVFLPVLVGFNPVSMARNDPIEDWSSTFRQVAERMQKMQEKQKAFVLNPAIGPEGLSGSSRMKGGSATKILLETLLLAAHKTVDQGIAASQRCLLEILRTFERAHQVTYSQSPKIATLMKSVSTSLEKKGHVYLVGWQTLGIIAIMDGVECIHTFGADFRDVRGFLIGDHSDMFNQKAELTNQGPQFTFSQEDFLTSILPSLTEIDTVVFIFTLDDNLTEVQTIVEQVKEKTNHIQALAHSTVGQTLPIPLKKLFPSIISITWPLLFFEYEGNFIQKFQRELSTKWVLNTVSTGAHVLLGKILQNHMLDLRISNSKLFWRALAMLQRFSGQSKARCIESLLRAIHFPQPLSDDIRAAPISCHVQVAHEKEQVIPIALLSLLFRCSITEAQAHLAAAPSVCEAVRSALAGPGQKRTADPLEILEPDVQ
# In short: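 After 60 min equilibration at room temperature with anti-FLAG XL665 and anti-GST antibodies, FRET ratio (665/615 nm, excitation 320 nm) was read. Proteins: GST-GCK and FLAG-GKRP, each 5 nM, plus 2 uM S6P, pH 7.1 buffer; GCK-free wells define minimum signal.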
# [2] = qHTS Assay for Identifying Gametocytocidal Compounds (AID 743244);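 further: on the % scale 0 is the no-effect control and ±100 the full control effect; actives lower the fluorescent signal which means gametocytes are killed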; conditions: P. falciparum 3D7 stage III-V gametocytes, alamarBlue, 72 h; max response: stronger effect = lower value
# In short: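 In this qHTS viability screen, late-stage 3D7 gametocytes are incubated with compound for 72 h, then with alamarBlue for 24 h; reduced resorufin fluorescence marks killing.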
# [3] = qHTS assay for cell viability of HEK293 cells (AID 743288); conditions: ATP luminescence (CellTiter-Glo), 18 h; max response: stronger effect = lower value; further: nearly all actives have a fitted effect of over 50% in size; further: potency means the concentration at half of the fitted maximal effect; on max response: on the % scale 0 is the no-effect control and ±100 the full control effect
# In short: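 Total intracellular ATP, measured with a luciferase-coupled reagent, indicates the number of viable HEK293 cells. Exposure to test chemicals lasts 18 h at 37 C in 1,536-well format at 2,000 cells/well.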
# [4] = qHTS assay for cell viability of the p53RE-bla HCT-116 cell line (AID 743292); further: on the % scale 0 is the no-effect control and ±100 the full control effect; nearly all actives have a fitted effect of over 55% in size
# In short: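 Compound-exposed HCT-116 (p53RE-bla) cells, 4,000 per well, were kept 16 h at 37 C following a 5 h preincubation. Cell number was estimated from total ATP by CellTiter-Glo luminescence read after 30 min at room temperature.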
# [5] = High-throughput drug toxicity screening in the BPDCN cell line Gen2.2 (AID 1224824; call rule not given here;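 further: cells exposed to compounds for 48 h before reading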); conditions: Gen2.2 BPDCN cells; at 45.8 µM (top of the series) unless noted
# In short: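 CellTiter-Glo luminescence read after 48 h compound exposure at 37 C defines viability; percent activity set with DMSO as 100% and bortezomib (9.2 uM final) as 0%. 500 exponentially growing cells per well, RPMI plus 10% FBS.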
# [6] = High-throughput drug toxicity screening in the BPDCN cell line Cal-1 (AID 1224825; call rule not given here); conditions: Cal-1 BPDCN cell viability, qHTS; at 45.8 µM (top of the series) unless noted
# In short: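 Cal-1 cells, 500 per well in phenol-red-free RPMI with 10% FBS, exposed to compounds for 48 hours at 37C, 5% CO2. Viability read by CellTiter-Glo luminescence; percent activity normalized to DMSO (100%) and 9.2 uM bortezomib final (0%).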
# [7] = qHTS assay for measurement of the activity of small molecule inhibitors on Zika virus induced Caspase-3 activity in human iPSC derived neural progenitor cells (hNPCs) (AID 1224857); further: % of control where 0% means no effect; nearly all actives have a fitted effect of over 65% in size
# In short: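 In medium with heparin 2 ug/ml and cyclopamine 2 uM, hNPCs (350 cells/well) received compound for one hour and then Zika virus at 2 FFU/cell; caspase activity was measured by Caspase-Glo 3/7 luminescence 6 h post-infection.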
# [8] = qHTS assay for measurement of the activity of small molecule inhibitors on Zika virus induced Caspase-3 activity in human astrocytoma cells (AID 1224859);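 further: plate controls were ZIKV-infected untreated cells for no effect and uninfected cells for full effect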
# In short: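 A cell-based luminescent caspase-3/7 assay used SNB-19 cells infected with ZIKV (2 FFU/cell) for 6 h following 1 h compound pretreatment.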
# [9] = qHTS Screen of the MIPE 4.0 Collection Against Ewings Sarcoma (RDES) (AID 1259252); further: nearly all actives have a fitted effect of over 35% in size; further: potency means the concentration at half of the fitted maximal effect
# In short: (§1)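 Log-phase cells in RPMI with 5% FBS attached for 4 h, then received compounds as a titration for 48 h at 37C, 5% CO2. Viability was read by CellTiter-Glo luminescence and normalized to DMSO and no-cell wells.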
# [10] = qHTS Screen of the MIPE 4.0 Collection Against Ewings Sarcoma (TC71) (AID 1259253); further: nearly all actives have a fitted effect of over 40% in size; further: potency means the concentration at half of the fitted maximal effect
# In short: as §1
# [11] = qHTS Screen of the MIPE 4.0 Collection Against Ewings Sarcoma (EW8) (AID 1259255); further: nearly all actives have a fitted effect of over 35% in size; further: potency means the concentration at half of the fitted maximal effect;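 on viability: 100% = DMSO-treated cells and 0% = medium-only wells without cells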
# In short: as §1
# [12] = qHTS Screen of the MIPE 4.0 Collection Against Ewings Sarcoma (TC32) (AID 1259256); further: nearly all actives have a fitted effect of over 45% in size; further: potency means the concentration at half of the fitted maximal effect
# In short: as §1
# [13] = qHTS profiling of the MIPE4 collection as inhibitors of Plasmodium falciparum (3D7) proliferation (AID 743344; call rule not given here;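 further: scaled between DMSO vehicle wells and 0.29 µM artemisinin as full inhibition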); conditions: P. falciparum 3D7 in erythrocytes, SYBR Green DNA fluorescence, 72 h; at 28.5 µM (top of the series) unless noted
# In short: (§2)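 Erythrocytes infected with P. falciparum (0.3% parasitemia, 2.5% hematocrit) incubated with compounds 72 h at 37 C, 5% CO2. Lysis with saponin/Triton buffer containing SYBR Green I, overnight at room temperature in the dark; DNA fluorescence (485/535 nm) normalised to 0.29 uM artemisinin and DMSO.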
# [14] = qHTS profiling of the MIPE4 collection as inhibitors of Plasmodium falciparum (DD2) proliferation (AID 743345; call rule not given here); conditions: P. falciparum Dd2 in erythrocytes, SYBR Green DNA, 72 h; at 28.5 µM (top of the series) unless noted
# In short: as §2
# [15] = qHTS profiling of the MIPE4 collection as inhibitors of Plasmodium falciparum (DD2) proliferation (Rep 2) (AID 743346; call rule not given here); conditions: P. falciparum Dd2 in erythrocytes, SYBR Green DNA, 72 h; at 28.5 µM (top of the series) unless noted
# In short: as §2
# [16] = qHTS profiling of the MIPE4 collection as inhibitors of Plasmodium falciparum (HB3) proliferation (AID 743347; call rule not given here;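 further: plate controls were DMSO vehicle wells for no effect and artemisinin wells for full effect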); conditions: P. falciparum HB3 in erythrocytes, SYBR Green DNA, 72 h; at 28.5 µM (top of the series) unless noted
# In short: as §2
# [17] = qHTS assay to identify small molecule inhibitors of chordoma cells - UCH-1 (AID 1259355); further: on the % scale 0 is the no-effect control and ±100 the full control effect; nearly all actives have a fitted effect of over 55% in size
# In short: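 Cells (800/well) were seeded and left overnight at 37 C, 5% CO2, then treated with drugs at 15 concentrations plus a combination mix of auranofin, camptothecin, doxorubicin, rubitecan and topotecan. Viability after 48hr was read by CellTiter-Glo luminescence.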
# [18] = qHTS profiling for inhibitors of Plasmodium falciparum (3D7) proliferation (AID 743322; call rule not given here;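 further: infected erythrocytes exposed to compound for 72 h before lysis; 100% = DMSO vehicle wells and 0% = 0.29 µM artemisinin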); conditions: P. falciparum 3D7 proliferation; at 28.7 µM (top of the series)
# In short: as §2
# [19] = qHTS profiling for inhibitors of Plasmodium falciparum (DD2) proliferation (AID 743323; call rule not given here); conditions: lower = more inhibition; at 28.7 µM (top of the series)
# In short: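 1536-well qHTS; infected RBCs 0.3% parasitemia/2.5% Hct final; cpd 72 h 37 C 5% CO2; lysis buffer + SYBR Green I, o/n RT dark; FI 485/535; norm. to 0.29 uM artemisinin and DMSO, plate-stack corrected.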
# [20] = qHTS profiling for inhibitors of Plasmodium falciparum (HB3) proliferation (AID 743324); conditions: Plasmodium falciparum HB3 blood-stage proliferation; at 28.7 µM (top of the series);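 further: 100% = DMSO vehicle wells and 0% = artemisinin-treated control wells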
# In short: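 P. falciparum HB3 grown in erythrocytes (0.3% parasitemia, 2.5% hematocrit final) with compound for 72 h at 37 C, 5% CO2. Parasite DNA detected by SYBR Green after saponin/triton lysis overnight; normalized to 0.29 uM artemisinin and DMSO.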
structure (smiles),measurement,setting,value
CC(=O)[C@H]1CC[C@H]2[C@@H]3CCC4=CC(=O)CC[C@]4(C)[C@H]3CC[C@]12C,outcome,[1],inactive
same,max response,[2],-0.829% (inactive) and 23.1% (inactive)
same,Potency,[3],44.7 µM (active)
same,max response,[3],-28% (inactive)
same,Potency,[4],inactive
same,"cell viability, % of control (lower = more cytotoxic)",[5],83%
same,viability (% of control),[6],79.9%
same,Potency,[7],inactive
same,Potency,[8],inactive
same,Potency,[9],3.32 µM (active)
same,Potency,[10],3.32 µM (active)
same,Potency,[11],9.35 µM (active)
same,Potency,[12],3.72 µM (active)
CCN1CCCC1CNC(=O)c1cc(S(N)(=O)=O)ccc1OC (stereo not drawn),outcome,[1],inactive
same,max response,[2],13% (inactive)
same,"parasite growth, % of DMSO control",[13],101%
same,"parasite growth remaining, % of DMSO control (lower = more inhibition)",[14],90.1%
same,"parasite growth, % of control (lower = inhibition)",[15],41.9%
same,"growth, % of control",[16],70.9%
same,"cell viability, % of control (lower = more cytotoxic)",[5],128%
same,viability (% of control),[6],82.8%
same,Potency,[7],inactive
same,Potency,[8],inactive
same,Potency,[9],inactive
same,Potency,[10],16.6 µM (active)
same,Potency,[11],inactive
CCc1cc(C(N)=S)ccn1,max response,[2],-11% (inactive)
same,max response,[3],6.59% (inactive) and -10.6% (inactive)
same,Potency,[4],inactive
same,"parasite growth, % of DMSO control",[13],4.85%
same,"parasite growth remaining, % of DMSO control (lower = more inhibition)",[14],10.5%
same,"parasite growth, % of control (lower = inhibition)",[15],6.58%
same,"growth, % of control",[16],2.68%
same,"cell viability, % of control (lower = more cytotoxic)",[5],139%
same,viability (% of control),[6],95.1%
same,Potency,[7],inactive
same,Potency,[8],inactive
same,Potency,[9],inactive
same,Potency,[10],20.9 µM (active)
same,Potency,[11],inactive
same,Potency,[17],inactive
Cc1ccc(S(=O)(=O)N[C@@H](Cc2ccccc2)C(=O)CCl)cc1,outcome,[1],inactive
same,max response,[2],11.5% (inactive)
same,"parasite growth, % of DMSO control",[13],90.3%
same,"parasite growth remaining, % of DMSO control (lower = more inhibition)",[14],91.3%
same,"growth, % of control",[16],84.3%
same,"cell viability, % of control (lower = more cytotoxic)",[5],4.27%
same,viability (% of control),[6],3.45%
same,Potency,[7],inactive
same,Potency,[8],inactive
same,Potency,[9],26.4 µM (active)
same,Potency,[10],18.7 µM (active)
same,Potency,[11],16.6 µM (active)
same,Potency,[12],14.8 µM (active)
CC(C(=O)O)c1ccc2c(c1)CC(=O)c1ccccc1S2 (stereo not drawn),"parasite growth, % of DMSO control",[13],69.8%
same,"parasite growth remaining, % of DMSO control (lower = more inhibition)",[14],92.6%
same,"parasite growth, % of control (lower = inhibition)",[15],187%
same,"growth, % of control",[16],97.8%
same,"cell viability, % of control (lower = more cytotoxic)",[5],113%
same,viability (% of control),[6],19.4%
same,Potency,[7],inactive
same,Potency,[8],inactive
same,Potency,[9],inactive
same,Potency,[10],inactive
same,Potency,[11],inactive
same,Potency,[12],inactive
CCCCS(=N)(=O)CCC(N)C(=O)O (stereo not drawn),outcome,[1],inactive
same,remaining parasite growth % (stronger effect = lower value),[18],88.1%
same,"activity, percent of control",[19],31.7%
same,"remaining proliferation (% of control), lower = more inhibition",[20],88%
same,"parasite growth, % of DMSO control",[13],102%
same,"parasite growth remaining, % of DMSO control (lower = more inhibition)",[14],94.1%
same,"growth, % of control",[16],102%
same,"cell viability, % of control (lower = more cytotoxic)",[5],17.3%
same,viability (% of control),[6],34.2%
same,Potency,[7],inactive
same,Potency,[8],inactive
same,Potency,[9],14.8 µM (active)
same,Potency,[10],inactive
same,Potency,[11],inactive
same,Potency,[12],inactive
NNC(=O)c1ccncc1,max response,[2],-1.22% (inactive)
same,max response,[3],-4% (inactive)
same,Potency,[4],inactive
same,"parasite growth, % of DMSO control",[13],5.29%
same,"parasite growth remaining, % of DMSO control (lower = more inhibition)",[14],8.99%
same,"growth, % of control",[16],2.55%
same,"cell viability, % of control (lower = more cytotoxic)",[5],88.1%
same,viability (% of control),[6],99.3%
same,Potency,[7],inactive
same,Potency,[8],inactive
same,Potency,[9],inactive
same,Potency,[10],inactive
same,Potency,[11],inactive
same,Potency,[12],inactive
COC(=O)Nc1nc2ccc(Sc3ccccc3)cc2[nH]1,max response,[2],2.65% (inactive)
same,"parasite growth, % of DMSO control",[13],75.4%
same,"parasite growth remaining, % of DMSO control (lower = more inhibition)",[14],99.3%
same,"parasite growth, % of control (lower = inhibition)",[15],18.7%
same,"growth, % of control",[16],102%
same,"cell viability, % of control (lower = more cytotoxic)",[5],61%
same,viability (% of control),[6],18.7%
same,Potency,[7],inactive
same,Potency,[8],inactive
same,Potency,[9],1.66 µM (active)
same,Potency,[10],1.66 µM (active)
same,Potency,[11],1.32 µM (active)
same,Potency,[12],1.18 µM (active)
